{
  "source": "paper PMC11006913",
  "experiment_in_all_cases": "PBM; 200 nM protein, PBS",
  "conditions_in_all_cases": "dsDNA, one strand shown",
  "key": {"HOXB4 [1]": {"molecular_target": "HOXB4 (Homo sapiens, UniProt P17483 148-234)", "sequence (P17483 148-234)": "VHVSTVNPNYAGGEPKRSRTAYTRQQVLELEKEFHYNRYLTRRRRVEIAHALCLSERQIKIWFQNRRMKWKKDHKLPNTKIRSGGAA"}, "VENTX [2]": {"molecular_target": "T1, VENTX (Homo sapiens, UniProt O95231 78-163, R121Q)", "T1 sequence": "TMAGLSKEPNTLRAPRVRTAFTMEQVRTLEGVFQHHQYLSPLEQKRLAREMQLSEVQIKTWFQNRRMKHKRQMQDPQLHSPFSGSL"}, "HOXA4 [3]": {"molecular_target": "HOXA4 (Homo sapiens, UniProt Q00056 201-287, W262R)", "sequence (Q00056 201-287 W262R)": "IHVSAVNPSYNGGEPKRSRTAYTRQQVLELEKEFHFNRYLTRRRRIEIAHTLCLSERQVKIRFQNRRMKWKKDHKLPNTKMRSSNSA"}, "VENTX [4]": {"molecular_target": "T2, VENTX (Homo sapiens, UniProt O95231 78-163)", "T2 sequence": "T1 sequence with Q44R"}, "PAX4 [5]": {"molecular_target": "T3, PAX4 (Homo sapiens, UniProt O43316 9-242, R200K)", "T3 sequence": "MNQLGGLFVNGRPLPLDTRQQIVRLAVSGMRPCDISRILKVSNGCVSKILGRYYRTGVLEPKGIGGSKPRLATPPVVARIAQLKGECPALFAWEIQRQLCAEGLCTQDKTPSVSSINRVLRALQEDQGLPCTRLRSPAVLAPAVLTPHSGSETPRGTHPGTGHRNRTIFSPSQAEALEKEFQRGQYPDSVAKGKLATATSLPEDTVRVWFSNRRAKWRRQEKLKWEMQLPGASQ"}, "VENTX [6]": {"molecular_target": "T4, VENTX (Homo sapiens, UniProt O95231 78-163, Y115F)", "T4 sequence": "T1 sequence with Y38F, Q44R"}, "PAX4 [7]": {"molecular_target": "T5, PAX4 (Homo sapiens, UniProt O43316 9-242)", "T5 sequence": "T3 sequence with K192R"}, "HOXA4 [8]": {"molecular_target": "HOXA4 (Homo sapiens, UniProt Q00056 201-287, R217L)", "sequence (Q00056 201-287 R217L)": "as the sequence (Q00056 201-287 W262R) above, with R17L, R62W counted along it"}, "HOXB4 [9]": {"molecular_target": "HOXB4 (Homo sapiens, UniProt P17483 148-234, V174I)", "sequence (P17483 148-234 V174I)": "as the sequence (P17483 148-234) above, with V27I counted along it"}, "PAX4 [10]": {"molecular_target": "T6, PAX4 (Homo sapiens, UniProt O43316 9-242, R200Q)", "T6 sequence": "T3 sequence with K192Q"}, "PAX4 [11]": {"molecular_target": "T7, PAX4 (Homo sapiens, UniProt O43316 9-242, F177V)", "T7 sequence": "T3 sequence with F169V, K192R"}, "HOXA4 [12]": {"molecular_target": "HOXA4 (Homo sapiens, UniProt Q00056 201-287)", "sequence (Q00056 201-287)": "as the sequence (Q00056 201-287 W262R) above, with R62W counted along it"}, "PAX4 [13]": {"molecular_target": "T8, PAX4 (Homo sapiens, UniProt O43316 9-242, F177Y)", "T8 sequence": "T3 sequence with F169Y, K192R"}, "PAX4 [14]": {"molecular_target": "T9, PAX4 (Homo sapiens, UniProt O43316 9-242, R227W)", "T9 sequence": "T3 sequence with K192R, R219W"}, "HOXA4 [15]": {"molecular_target": "HOXA4 (Homo sapiens, UniProt Q00056 201-287, W262F)", "sequence (Q00056 201-287 W262F)": "as the sequence (Q00056 201-287 W262R) above, with R62F counted along it"}, "HOXB9 [16]": {"molecular_target": "HOXB9 (Homo sapiens, UniProt P17482 171-250, T197M)", "sequence (P17482 171-250 T197M)": "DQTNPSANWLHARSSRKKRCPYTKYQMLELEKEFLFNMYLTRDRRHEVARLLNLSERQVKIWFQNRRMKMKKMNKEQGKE"}, "HOXB9 [17]": {"molecular_target": "HOXB9 (Homo sapiens, UniProt P17482 171-250)", "sequence (P17482 171-250)": "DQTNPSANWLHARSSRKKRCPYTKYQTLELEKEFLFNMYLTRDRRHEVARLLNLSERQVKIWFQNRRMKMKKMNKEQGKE"}, "HOXB9 [18]": {"molecular_target": "HOXB9 (Homo sapiens, UniProt P17482 171-250, R186Q)", "sequence (P17482 171-250 R186Q)": "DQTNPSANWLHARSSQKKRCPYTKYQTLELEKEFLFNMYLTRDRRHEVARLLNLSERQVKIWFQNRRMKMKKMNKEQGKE"}, "ALX4 [19]": {"molecular_target": "ALX4 (Homo sapiens, UniProt Q9H161 200-286)", "sequence (Q9H161 200-286)": "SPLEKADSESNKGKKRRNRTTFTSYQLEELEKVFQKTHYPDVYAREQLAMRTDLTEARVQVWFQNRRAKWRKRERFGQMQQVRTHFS"}, "ALX4 [20]": {"molecular_target": "ALX4 (Homo sapiens, UniProt Q9H161 200-286, Q225E)", "sequence (Q9H161 200-286 Q225E)": "as the sequence (Q9H161 200-286) above, with Q26E counted along it"}, "HOXA2 [21]": {"molecular_target": "HOXA2 (Homo sapiens, UniProt O43364 129-215, R185T)", "sequence (O43364 129-215 R185T)": "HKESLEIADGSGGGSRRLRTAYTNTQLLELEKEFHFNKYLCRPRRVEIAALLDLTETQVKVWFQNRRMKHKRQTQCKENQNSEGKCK"}, "MSX2 [22]": {"molecular_target": "MSX2 (Homo sapiens, UniProt P35548 130-214, R199I)", "sequence (P35548 130-214 R199I)": "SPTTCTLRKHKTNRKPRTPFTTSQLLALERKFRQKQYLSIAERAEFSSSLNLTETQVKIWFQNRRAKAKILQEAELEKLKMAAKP"}, "HOXA2 [23]": {"molecular_target": "HOXA2 (Homo sapiens, UniProt O43364 129-215, R185K)", "sequence (O43364 129-215 R185K)": "as the sequence (O43364 129-215 R185T) above, with T57K counted along it"}, "MSX2 [24]": {"molecular_target": "MSX2 (Homo sapiens, UniProt P35548 130-214)", "sequence (P35548 130-214)": "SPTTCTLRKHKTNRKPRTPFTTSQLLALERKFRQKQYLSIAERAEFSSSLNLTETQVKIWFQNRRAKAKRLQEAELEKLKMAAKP"}, "MSX2 [25]": {"molecular_target": "MSX2 (Homo sapiens, UniProt P35548 130-214, F161Y)", "sequence (P35548 130-214 F161Y)": "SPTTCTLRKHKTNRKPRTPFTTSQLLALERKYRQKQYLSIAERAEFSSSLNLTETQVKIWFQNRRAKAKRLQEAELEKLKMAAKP"}, "HOXA2 [26]": {"molecular_target": "HOXA2 (Homo sapiens, UniProt O43364 129-215, Y150S)", "sequence (O43364 129-215 Y150S)": "as the sequence (O43364 129-215 R185T) above, with Y22S, T57R counted along it"}, "HOXA2 [27]": {"molecular_target": "HOXA2 (Homo sapiens, UniProt O43364 129-215)", "sequence (O43364 129-215)": "as the sequence (O43364 129-215 R185T) above, with T57R counted along it"}},
  "note": "Numbering of substitutions follows the chain as printed.",
  "data": [
    {"sequence": "ATTAATCG", "values": [
      {"measurement": "binding signal", "setting": "HOXB4 [1]", "result": "13 upbm affinity estimate (log intensity, higher = more binding, comparable within an allelic series)"},
      {"measurement": "binding signal", "setting": "VENTX [2]", "result": "11.6 upbm affinity estimate (log intensity, higher = more binding, comparable within an allelic series)"},
      {"measurement": "binding signal", "setting": "HOXA4 [3]", "result": "10.5 upbm affinity estimate (log intensity, higher = more binding, comparable within an allelic series)"},
      {"measurement": "binding signal", "setting": "VENTX [4]", "result": "12.5 upbm affinity estimate (log intensity, higher = more binding, comparable within an allelic series)"},
      {"measurement": "binding signal", "setting": "PAX4 [5]", "result": "11.6 upbm affinity estimate (log intensity, higher = more binding, comparable within an allelic series)"},
      {"measurement": "binding signal", "setting": "VENTX [6]", "result": "11.4 upbm affinity estimate (log intensity, higher = more binding, comparable within an allelic series)"},
      {"measurement": "binding signal", "setting": "PAX4 [7]", "result": "12.2 upbm affinity estimate (log intensity, higher = more binding, comparable within an allelic series)"},
      {"measurement": "binding signal", "setting": "HOXA4 [8]", "result": "11.9 upbm affinity estimate (log intensity, higher = more binding, comparable within an allelic series)"},
      {"measurement": "binding signal", "setting": "HOXB4 [9]", "result": "13.7 upbm affinity estimate (log intensity, higher = more binding, comparable within an allelic series)"},
      {"measurement": "binding signal", "setting": "PAX4 [10]", "result": "12 upbm affinity estimate (log intensity, higher = more binding, comparable within an allelic series)"},
      {"measurement": "binding signal", "setting": "PAX4 [11]", "result": "10.5 upbm affinity estimate (log intensity, higher = more binding, comparable within an allelic series)"},
      {"measurement": "binding signal", "setting": "HOXA4 [12]", "result": "13.6 upbm affinity estimate (log intensity, higher = more binding, comparable within an allelic series)"},
      {"measurement": "binding signal", "setting": "PAX4 [13]", "result": "11.1 upbm affinity estimate (log intensity, higher = more binding, comparable within an allelic series)"},
      {"measurement": "binding signal", "setting": "PAX4 [14]", "result": "10.7 upbm affinity estimate (log intensity, higher = more binding, comparable within an allelic series)"},
      {"measurement": "binding signal", "setting": "HOXA4 [15]", "result": "11.2 upbm affinity estimate (log intensity, higher = more binding, comparable within an allelic series)"}
    ]},
    {"sequence": "CCTGACCC", "values": [
      {"measurement": "binding signal", "setting": "HOXB4 [1]", "result": "7.93 upbm affinity estimate (log intensity, higher = more binding, comparable within an allelic series)"},
      {"measurement": "binding signal", "setting": "HOXB9 [16]", "result": "8.77 upbm affinity estimate (log intensity, higher = more binding, comparable within an allelic series)"},
      {"measurement": "binding signal", "setting": "HOXB9 [17]", "result": "8.65 upbm affinity estimate (log intensity, higher = more binding, comparable within an allelic series)"},
      {"measurement": "binding signal", "setting": "HOXB4 [9]", "result": "7.87 upbm affinity estimate (log intensity, higher = more binding, comparable within an allelic series)"},
      {"measurement": "binding signal", "setting": "HOXB9 [18]", "result": "8.66 upbm affinity estimate (log intensity, higher = more binding, comparable within an allelic series)"}
    ]},
    {"sequence": "CCCCCTCG", "values": [
      {"measurement": "binding signal", "setting": "HOXB4 [1]", "result": "7.86 upbm affinity estimate (log intensity, higher = more binding, comparable within an allelic series)"},
      {"measurement": "binding signal", "setting": "HOXB9 [16]", "result": "8.45 upbm affinity estimate (log intensity, higher = more binding, comparable within an allelic series)"},
      {"measurement": "binding signal", "setting": "ALX4 [19]", "result": "8.09 upbm affinity estimate (log intensity, higher = more binding, comparable within an allelic series)"},
      {"measurement": "binding signal", "setting": "ALX4 [20]", "result": "7.97 upbm affinity estimate (log intensity, higher = more binding, comparable within an allelic series)"},
      {"measurement": "binding signal", "setting": "HOXA2 [21]", "result": "7.09 upbm affinity estimate (log intensity, higher = more binding, comparable within an allelic series)"},
      {"measurement": "binding signal", "setting": "HOXB9 [17]", "result": "8.63 upbm affinity estimate (log intensity, higher = more binding, comparable within an allelic series)"},
      {"measurement": "binding signal", "setting": "HOXB4 [9]", "result": "7.85 upbm affinity estimate (log intensity, higher = more binding, comparable within an allelic series)"},
      {"measurement": "binding signal", "setting": "MSX2 [22]", "result": "9.51 upbm affinity estimate (log intensity, higher = more binding, comparable within an allelic series)"},
      {"measurement": "binding signal", "setting": "HOXA2 [23]", "result": "10.2 upbm affinity estimate (log intensity, higher = more binding, comparable within an allelic series)"},
      {"measurement": "binding signal", "setting": "MSX2 [24]", "result": "9.66 upbm affinity estimate (log intensity, higher = more binding, comparable within an allelic series)"},
      {"measurement": "binding signal", "setting": "HOXB9 [18]", "result": "8.59 upbm affinity estimate (log intensity, higher = more binding, comparable within an allelic series)"},
      {"measurement": "binding signal", "setting": "MSX2 [25]", "result": "9.64 upbm affinity estimate (log intensity, higher = more binding, comparable within an allelic series)"},
      {"measurement": "binding signal", "setting": "HOXA2 [26]", "result": "10.3 upbm affinity estimate (log intensity, higher = more binding, comparable within an allelic series)"},
      {"measurement": "binding signal", "setting": "HOXA2 [27]", "result": "7.14 upbm affinity estimate (log intensity, higher = more binding, comparable within an allelic series)"}
    ]}
  ]
}
